# Only some compounds are listed: those with a hit (about 1.3% of all), similar ones and a draw of the others.
# GLD-1 TGE inh – GLD-1-TGE RNA interaction inhibition (C. elegans); AID 2280; Q17339; inhibition, % at 5.96 µM; 0.44% of 320,000 active; purified GLD-1 + fluorescein TGE RNA, fluorescence polarization;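 active = percent inhibition above a per-plate cutoff, the plate mean of test compounds plus 3 SD, cut at about 30% in these data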;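 note: 0% = DMSO wells with GLD-1 and probe and 100% = wells lacking GLD-1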
# MCL1 BIM primary – MCL1-BIM-BH3 interaction inhibition (human) | Q07820 | GST-MCL1 / FITC-Bim-BH3 fluorescence polarization | inhibition, % at 10.9 µM | 0.68% of 320,000 active | AID 2057;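 active = inhibition above the mean inhibition of all tested compounds plus 3 SD, set per campaign, cut at about 40% in these data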;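 note: 0% = DMSO wells and 100% = unlabeled Bim-BH3 peptide control; higher means more loss of mP so more displacement of Bim peptide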
# Target sequence (Q07820 whole entry, looked up): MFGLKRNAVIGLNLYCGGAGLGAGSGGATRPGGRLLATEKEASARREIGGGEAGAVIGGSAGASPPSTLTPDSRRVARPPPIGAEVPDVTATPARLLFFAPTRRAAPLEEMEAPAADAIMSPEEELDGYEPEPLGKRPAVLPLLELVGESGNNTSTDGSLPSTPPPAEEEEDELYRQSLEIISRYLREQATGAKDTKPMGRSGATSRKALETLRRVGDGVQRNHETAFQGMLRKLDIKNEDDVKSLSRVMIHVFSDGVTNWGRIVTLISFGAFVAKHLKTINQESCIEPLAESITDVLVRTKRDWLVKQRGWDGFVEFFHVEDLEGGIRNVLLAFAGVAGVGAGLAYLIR
# EBV gp42 block – blocks Epstein-Barr virus glycoprotein 42 binding; Q1HVG2; Fluorescence polarization binding assay, mP read-out; inhibition, % (tested at 21.74 µM); 0.42% of 220,000 active; in the data active = inhibition above about 50%
# Target sequence (Q1HVG2 whole entry, looked up): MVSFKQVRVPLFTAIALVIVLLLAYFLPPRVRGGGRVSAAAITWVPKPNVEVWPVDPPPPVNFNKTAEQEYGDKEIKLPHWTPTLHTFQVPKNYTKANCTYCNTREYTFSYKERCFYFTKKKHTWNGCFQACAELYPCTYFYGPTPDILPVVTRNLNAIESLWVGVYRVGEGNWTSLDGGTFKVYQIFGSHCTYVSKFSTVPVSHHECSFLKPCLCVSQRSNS
# Bcl-xL primary – blocks human Bcl-xL binding to Bim BH3 peptide. 0.7% of 320,000 active. inhibition, % at 10.9 µM. GST-Bcl-xL / FITC-Bim BH3 peptide fluorescence polarization. Q07817;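 active = inhibition above the mean of all tested compounds plus 3 SD, cutoff set per campaign, cut at about 30% in these data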;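 note: 0% = DMSO wells and 100% = unlabeled Bim-BH3 peptide competitor; inhibitors lower millipolarization by displacing the labeled peptide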
# MEX-5 binding – C. elegans MEX-5 TCR-2 RNA binding activity; MEX-5/FITC-TCR2 RNA binding, fluorescence polarization; stronger effect = lower value; activity score (negative = inhibition of binding), % at 10 µM; 0.38% of 300,000 active; AID 1832;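 active = inhibition past about -25% in most replicates, and total fluorescence under double the plate's negative control median, limit read from the data; inconclusive = replicates evenly split on the limit, or fluorescence at least double controls; inactive = too little inhibition in most replicates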;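 note: 0% = DMSO and -100% = 5 µM competing unlabeled TCR2 RNA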
# Starred values were filed as active, the others as inactive; ? = inconclusive; / = no result given; + = active, no number.
SMILES,GLD-1 TGE inh,MCL1 BIM primary,EBV gp42 block,Bcl-xL primary,MEX-5 binding
CCC(C)[C@@H](N)C(=O)N/N=C/c1cccc2nccnc12 (some centres undefined),5.0,15.7,-3.8,9.2,-40.7*
Cc1nc2nc(NC(=O)c3ccco3)[nH]n2c(=O)c1C,3.7,7.3,/,2.5,-0.7
C=CCc1cccc(C=Nc2cc(Br)ccc2O)c1O,3.2,7.2,101.5*,8.2,0.8
COc1ccc2[nH]c3c(c2c1)CCNC3C1CC=C(C)CC1 (centres undefined),-2.4,0.2,-2.4,3.3,-2.3
O=C(c1ccco1)[C@@H]1[C@@H]2C(=O)N(c3ccc(F)cc3)C(=O)[C@@H]2[C@H]2C=Cc3ccccc3N21,20.0,9.3,23.4,32.9*,/
COc1cc(CC(=O)OCC(=O)Nc2cc([N+](=O)[O-])ccc2Cl)cc(OC)c1OC,-2.5,0.3,7.0,2.8,1.5
O=C(CN1CCN(Cc2ccc(Cl)cc2)CC1)N/N=C/c1ccccc1F,3.6,-3.1,-21.1,6.5,3.0
Cc1ccc(NC(=O)c2oc3ccccc3c2NC(=O)C2CCCO2)cc1C (centres undefined),-7.8,2.8,-7.1,-0.5,0.9
O=S(=O)(c1ccc(NC(=S)N/N=C/c2c3ccccc3cc3ccccc23)cc1)N1CCOCC1,-6.4,-57.2,63.2*,5.0,-1.7
CC(c1nccs1)N(C)c1nc2nonc2nc1NC1CC1 (centres undefined),27.6,36.8,0.2,32.6*,-8.2
O=C1CCN(Cc2ccc(Br)cc2)CCN1[C@H](CO)Cc1ccccc1,3.3,-1.0,/,0.5,-1.3
COc1cccc(CCNc2ccc(N3C(=O)CC(C)C3=O)cc2[N+](=O)[O-])c1 (centres undefined),-0.1,12.4,-3.8,7.1,0.5
O=Cc1ccc2ccc3cccnc3c2n1,3.3,10.0,/,5.8,-34.4*
CCOc1ccc2[nH]c(=O)c(CN(CC3COCCO3)C(=O)C3CC3)cc2c1 (centres undefined),4.2,0.4,51.1*,7.2,0.0
COc1cc(/C=C/C(O)=C/C(=O)/C=C/c2ccc(O)cc2)ccc1O,-94.5,-45.7,/,20.7,/
CC(c1ccccc1)C(NC(=O)OCC1c2ccccc2-c2ccccc21)C(=O)O (centres undefined),-0.2,1.8,/,4.1,1.4
COc1ccccc1NC(=O)[C@@H]1CCCN1S(=O)(=O)c1ccc(Cl)cc1,1.1,/,/,/,/
O=C(NNc1ccccn1)C(=O)NNS(=O)(=O)c1ccc(Cl)cc1,0.4,-9.1,-21.8,-4.7,-10.0
N#C/C(=C/c1ccc(-c2cc(C(=O)O)cc(C(=O)O)c2)o1)c1nc2ccccc2s1,-49.9,-32.7,-115.3,-17.8,16.0
COCCn1nnnc1CN(Cc1cc2cc(OC)c(OC)cc2[nH]c1=O)C1CCCC1,22.6,41.2*,7.3,33.8*,-2.7
FC(F)(F)c1cc(C(F)(F)F)c2ccc(N3CCOCC3)nc2n1,-4.2,3.7,/,4.7,-2.9
CCN(c1ccc(N=Cc2c(O)n(Cc3ccc(OC)cc3)c(=O)c3ccccc23)cc1)C(C)C,/,/,+,/,/
Oc1ccc(-c2csc(Nc3ccccn3)n2)cc1O,5.2,21.8,/,27.4,-32.0*
CN(C)c1ccc(/C=C2\CCC/C(=C\c3ccccc3)C2=O)cc1,-23.2,-91.7,118.6*,-26.7,-3.0
N#Cc1cc(O)c(-n2nnc3ccccc32)cc1C#N,-4.1,-8.2,-6.5,0.4,-1.1
SMILES,GLD-1 TGE inh,MCL1 BIM primary,EBV gp42 block,Bcl-xL primary,MEX-5 binding
N#Cc1ccccc1NC(=O)C(=O)NCCCN1CCCC1=O,4.5,-0.5,/,1.1,1.9
O=C(C1=NN(c2ccccc2)C2C(=O)N(c3cccc(Cl)c3)C(=O)C12)c1ccccc1 (centres undefined),5.2,13.6,74.1*,31.9*,/
CC(C)(CCl)C(=O)Nc1ccc(OC(F)(F)F)cc1,5.8,5.0,61.1*,2.4,3.2
CCC(=O)NC(c1cc(Cl)c2ccccc2c1O)C1CC1 (centres undefined),-3.9,-5.3,/,150.8*,/
CC(=O)N1c2ccc3ccccc3c2C2C=CCC2C1c1ccc(Br)cc1 (centres undefined),41.2*,31.6,29.9,37.2*,/
O=C(C1CCCN(c2ncnc3c2nc2n3CCCCC2)C1)N1CCN(c2ccccc2F)CC1 (centres undefined),0.5,-8.5,/,-3.1,-1.1
COc1cc(C2Nc3cccc4cccc(c34)N2)ccc1OC(C)=O,10.1,44.6*,-8.7,39.1*,-1.0
CCn1c(SCc2nc3sc(C(=O)O)c(C)c3c(=O)[nH]2)nc2ccccc21,0.0,28.0,19.1,23.5,-42.7*
CCN(CC)c1ccc2c(C)c(Cl)c(=O)oc2c1,17.3,12.0,21.7,21.4,-1.3
C=CCN1C=C2C(=O)C(C)(OC(=O)c3ccco3)C(=O)C(C=C)=C2C=C1C1CC1 (centres undefined),20.2,31.9,/,32.5*,1.4
O=C(CCc1nnc(CCC2CCCCC2)o1)NCCc1cccnc1,0.9,0.4,-12.8,4.4,0.1
O=C1COc2ccccc2N1Cc1c(F)cccc1Cl,-2.2,8.4,/,47.4*,2.4
Cn1c(-c2ccc(C=O)s2)nc2c3ccccc3c3ccccc3c21,-7.6,-9.8,94.0*,4.1,46.7
CC(C)C(NC(=O)c1c(F)cccc1F)C(=O)NCc1ccc(S(=O)(=O)N2CCOCC2)cc1 (centres undefined),0.8,2.2,/,-1.4,/
O=C(O)c1ccc(CN2C(=O)c3ccc(Oc4ccc([N+](=O)[O-])cc4)cc3C2=O)cc1,2.5,7.5,/,-0.5,-0.7
COC(=O)c1ccc(COc2ccc(/C=C(\C#N)c3nc4ccccc4[nH]3)cc2OC)o1,1.2,4.0,-42.3,3.1,-30.4*
CC1=C(C(=O)NCc2ccccc2)C(c2ccc(C)o2)n2ncnc2N1 (centres undefined),29.9,41.6*,-8.9,38.5*,0.0
CCOC(=O)CNc1c(-c2ccc(Cl)cc2)nc2cnccn12,1.1,25.9,20.8,28.0,-8.4
CCCNC(=O)CCn1nc(-c2ccc(C)cc2)c2ccccc2c1=O,0.7,0.1,/,34.1*,1.3
Oc1ccc(N=Nc2ccccc2-c2nn[nH]n2)c(O)c1,8.5,39.2,/,31.0*,-35.3*
Cc1cc(Cl)ccc1OCC(=O)N/N=C1\CC2C=CCC12 (centres undefined),-0.4,1.1,-4.0,-3.1,1.0
Cc1cccc(C)c1NC(=O)COC(=O)c1c2c(nc3ccccc13)/C(=C\c1ccc3c(c1)OCO3)CCC2,181.8*,+,97.6*,194.0*,/
O=C(O)C1=CC(=C(c2ccc(O)c(C(=O)O)c2)c2ccc(O)c(C(=O)O)c2)C=CC1=O,92.4*,108.1*,/,75.5*,/
CN1CC2(Cc3c1ccc1ccccc31)C(=O)OC(C)(C)OC2=O,7.1,16.6,17.3,25.2,/
CCOc1ccc(NC(=S)NN(C)C(=S)Nc2ccc(OCC)cc2)cc1,2.5,0.7,-23.1,6.7,-1.2
O=C(c1ccc([N+](=O)[O-])cc1)n1nc(-c2ccccc2)nc1NCc1ccc(F)cc1,23.9,36.5,-12.1,38.2*,0.6
COc1cc(NC(=O)C2C3CCC(O3)C2C(=O)O)cc(OC)c1 (centres undefined),5.5,1.2,/,4.5,-4.5
Cc1ccc(C(=O)Nc2nnc(CC(=O)N/N=C/c3ccncc3)s2)cc1,-4.7,-1.4,1.9,1.2,0.6
Cc1cc(C(=O)OCC(=O)Nc2c(Cl)cccc2C(F)(F)F)c(C)o1,0.9,-10.6,/,45.6*,0.5
